Results on 30 compounds are retold here after PubChem BioAssay (NCATS).

Results filed as inconclusive are left out. A number with no mark means an inactive call. Active and inactive are the calls of the source. Calls follow the shape of the dose curve; as a rule, active = well fitted inhibition curve with a large enough effect; inconclusive = small, poorly fitted or top-dose-only effect; inactive = flat fitted curve, though single readings scatter.
% is scaled to controls: 0 for no effect and ±100 for the full control effect.

The test has as its system NIH3T3. Briefly: Cytotoxic Profiling of Annotated Libraries Using Quantitative High-Throughput Screening (AID 1296008). Also: nearly all actives have a fitted effect of over 60% in size. The conditions noted are these: Five cell lines viability, CellTiter-Glo ATP luminescence, 48-72 h; max response: active compounds read low. The gist of the method:
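Cytotoxicity was measured as CellTiter-Glo ATP luminescence, read after 10 min at room temperature. Compound treatment of the cells lasted 48 or 72 hr at 37 degrees Celsius in a qHTS format.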
For `C/C=C/C=C/C=C/C(=O)O[C@@H]1C=C(CO)C(O)(C(=O)OC)[C@@]2(C)CCCC(C)(C)C12` (stereo not given in full), the max response is 4.09%.

Consider `COCCCNC(=O)c1ccc(Cn2c(=O)c3ccccc3n(Cc3ccc(C(C)C)cc3)c2=O)cc1`, for which the max response is 4.09%.

Turning to `C=CC(C)(O)CC/C=C(\C)C(=O)OC1C(O)C(CO)OC(OC(=O)C23CCC(C)(C)CC2C2=CCC4C5(C)CCC(OC6OC(COC7OCC(OC(C)=O)C(O)C7OC7OC(COC(C)=O)C(O)C(O)C7OC(C)=O)C(O)C(O)C6OC6OCC(O)C(O)C6O)C(C)(C)C5CCC4(C)C2(C)C(O)C3O)C1OC1OCC(OC2OCC(O)C(OC3OCC(O)C(O)C3O)C2O)C(O)C1O` (stereo not given), the max response is -5.37%.

Take `C[C@@H]1O[C@@H](O[C@H]2[C@H](O[C@H]3CC[C@@]4(C)C(CC[C@]5(C)C4C=C[C@]46OC[C@@]7(CCC(C)(C)C[C@H]74)[C@@H](O[C@@H]4O[C@@H](C)[C@H](O)[C@@H](O)[C@H]4O)C[C@]65C)[C@]3(C)CO)O[C@H](CO)[C@@H](O)[C@@H]2O[C@@H]2O[C@H](CO)[C@@H](O)[C@H](O)[C@H]2O)[C@H](O)[C@H](O)[C@H]1O` (stereo not given in full): the max response was -25.1%.

Regarding `O=C(Nc1ccc(N2C(=O)[C@@H]3[C@H](C2=O)[C@@H]2C=C[C@H]3C2)c(Cl)c1)c1ccccn1`, the max response was -23.8%.

For the compound `Cc1c(C2=CCN(C(=O)N(C)C(C)C)CC2)nnn1-c1cccnc1F`, the max response is -3.1%.

For `CNC(=O)c1ccc2c(c1)CCO[C@H]2CCN1CCN(c2ccc(OC)cc2)CC1`, the max response is 2.66%.

`CCCc1cc(C)n(C)c(=O)c1CN(C)C(=O)c1cc(-c2ccc(N3CCN(C(C)C)CC3)nc2)cc2c1cnn2C(C)C`: the compound was called inactive.

Consider `Cn1c(SCC(=O)N2CCC[C@H]2C(=O)Nc2ccccc2-c2ccccc2)nc2ccccc21`, for which the max response is -3.15%.

With `COc1cc(/C=N\NC(=O)c2ccc3c(c2)OCO3)ccc1OCc1ccccc1`, the max response is 0.687%.

Consider `CC(=O)OC1C(OC(=O)c2ccccc2)C2C(C)(C)CCC(OC(C)=O)C2(C)C23CCC(C)(C2)C(=O)CC13` (stereo not given), for which the compound was classed as inactive.

For `CC1(CO)CC(O)[C@]2(C(=O)O)CCC34CC3(C=CC3[C@]5(C)C(CC[C@]34C)C(C)(CO)[C@@H](O)[C@H](O)[C@@H]5O)C2C1` (stereo not given in full), the max response was -3.3%.

As for `Cc1ccc(S(=O)(=O)NCc2ccc(C(=O)NCCN(Cc3ccccc3)C(C)C)cc2)cc1`, the max response is -5.87%.

As for `CC(=O)O[C@H]1C[C@@](O)(C(C)C)[C@@H]2[C@@H](OC(=O)c3ccc(O)cc3)CC(C)=CC[C@@]12C`, the max response was -25.3%.

`C=CCCN1CCC2(CC1)CN(C(=O)c1c(F)cccc1F)c1ccc(Cl)cc12`: the outcome was inactive.

With `C[C@@H]1CC[C@]2(C(=O)O)CC[C@]3(C)C(=CCC4[C@@]5(C)CC[C@H](O)[C@](C)(C(=O)O)C5CC[C@]43C)C2[C@]1(C)O` (stereo not given in full), the max response was -24.1%.

Regarding `O=C(c1ccccn1)N(Cc1cccs1)C1(C(=O)NC2CCCCC2)CCCCC1`, the compound was called inactive.

Regarding `NS(=O)(=O)c1ccc(N2CCN(CC[C@@H]3OCCc4ccccc43)CC2)cc1`, the max response was -0.981%.

`C=CC(C)(O)CC[C@@H]1[C@@]2(C)CCCC(C)(C)C2CC[C@@]1(C)O` (stereo not given in full): the max response is -17%.

`C[C@@H]1O[C@@H](O[C@H]2CC[C@@]3(C)C(CC[C@]4(C)C3CC=C3[C@@H]5CC(C)(C)CC[C@]5(C(=O)O[C@@H]5O[C@H](CO)[C@@H](O)[C@H](O)[C@H]5O)CC[C@]34C)[C@]2(C)CO)[C@H](O)[C@H](O[C@@H]2O[C@H](CO)[C@@H](O)[C@H](O)[C@H]2O)[C@H]1O` (stereo not given in full): the max response is -2.37%.

Regarding `CC(C)=CCCC1(C)C2CCC1(C)C(O)C2` (stereo not given), the max response was 0.907%.

With `COCC(c1ccc(C(F)(F)F)cc1)N1CCN(C2(C)CCN(C(=O)c3c(C)ncnc3C)CC2)CC1C` (stereo not given), the result was inactive.

For the compound `C=C[C@H](/C=C\c1ccc(O)cc1)c1ccc(O)cc1`, the outcome was inactive.

With `CCOc1ccc(-n2c([C@@H](C)N(Cc3cccnc3)C(=O)Cc3ccc(OC(F)(F)F)cc3)nc3ncccc3c2=O)cc1`, the max response was -0.198%.

`CC(O)(C(=O)C1CC1(CO)COC1OC(CO)C(O)C(O)C1O)C1C(O)CC2C3CC=C4CC(O)CC(O)C4(C)C3C(O)CC21C` (stereo not given): the max response is 0.504%.

Take `C=CC(C)(O)CC/C=C(/C)COC(=O)C(C)C1CCC(C)(C=C)O1` (stereo not given): the max response is 0.167%.

For the compound `COc1cc(NC(=O)c2cc(C3CC3)on2)c(OC)cc1Cl`, the max response is -5.84%.

With `CC(=O)O[C@@H]1CC2C(/C=C(\C)C(=O)[C@@]3(O)C[C@@H](C)[C@H](OC(=O)c4ccccc4)C3/C=C/1C)C2(C)C` (stereo not given in full), the max response was 1.35%.

Take `CCC/C=C\C=C/CCc1cc(O)c([C@@H]2O[C@H](CO)[C@@H](O)[C@H](O)[C@H]2O)c(O)c1C(=O)OC`: the max response was -3.37%.

Take `Nc1nc2c(s1)CCN(Cc1ccc(Cl)cc1)CC2`: the max response was 0.621%.
